Among all 220,000 compounds or so, about 1,600 (0.73%) were called active.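 How the source made its calls: active means inhibition above about 70% (limit read from the data); inactive means the rest.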 Many of the other results were omitted from the sample, so actives are more common in it than they were.
Biological target: 14-3-3 protein zeta/delta (Bos taurus) (UniProt P63103)
Assay: inhibitors of 14-3-3 zeta/Bad binding, primary screen, biochemical, TR-FRET, bovine 14-3-3 zeta (AID 781);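 further: 0% = full 14-3-3 plus peptide FRET controls and 100% = background without 14-3-3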
Details: TR-FRET 14-3-3zeta/Dy647-pBad peptide displacement, 1 h; at 21.7 µM; active compounds read high

14-3-3 protein zeta/delta (Bos taurus), sequence (P63103 whole entry, looked up): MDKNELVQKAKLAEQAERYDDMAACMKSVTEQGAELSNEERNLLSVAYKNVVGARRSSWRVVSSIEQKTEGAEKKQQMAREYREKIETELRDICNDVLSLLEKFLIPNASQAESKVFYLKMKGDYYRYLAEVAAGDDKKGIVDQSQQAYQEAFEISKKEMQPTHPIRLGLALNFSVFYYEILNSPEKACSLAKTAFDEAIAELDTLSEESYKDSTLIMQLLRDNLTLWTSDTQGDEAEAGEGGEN

Which inhibition does the source give for `O=C(Nc1cccnc1)c1cc2cc(Br)ccc2oc1=O` here?
The inhibition was 82.5% (active).

`COc1ccccc1CNC(=O)C1CCN(c2nc3ccccc3o2)CC1` was tested. Which inhibition did it give?
Its inhibition is -3.16% (inactive).

For `O=C(NCc1cccnc1)c1cnc2ccccc2n1`, which inhibition is on record?
Its inhibition is 13.6% (inactive).

For `Cc1nn(C)cc1N1C(=O)c2cccc3c(N)ccc(c23)C1=O`, which inhibition is on record?
The inhibition was -2.5% (inactive).

Which inhibition does the source give for `CCOc1ccc(N=C2SC(C(=O)O)CC(=O)N2C)cc1` (stereo not given) here?
Its inhibition is 13.2% (inactive).

How did the inhibition turn out when `COCc1cc(C)nc2sc3c(=O)n(-c4cccc5ccccc45)nnc3c12` was run?
Its inhibition is 5.95% (inactive).

`CC(=O)c1ccc(NC(=O)c2ccc3c(Cl)c4c(nc3c2)CCCC4)cc1` was tested. Which inhibition did it give?
The inhibition was 73.9% (active).

With `CCCCOc1ccc(CON(C(C)=O)C(C)=O)cc1Cl` as the molecule, how does the inhibition read?
Its inhibition is 3% (inactive).

Which inhibition does the source give for `Cc1[nH]nc(SCC(=O)NCC(C)C)c1[N+](=O)[O-]` here?
The inhibition was 94% (active).

`CN(C)S(=O)(=O)c1cccc(-c2nn(-c3ccccc3)cc2/C=C2\SC(=S)N(CC(=O)O)C2=O)c1` was tested. Which inhibition did it give?
Its inhibition is 12% (inactive).

Which inhibition does the source give for `COc1cc(NC(=O)c2cncc(-c3ccc(C#N)cc3)c2)cc(C(=O)Nc2cccc(C(F)(F)F)c2)c1` here?
The inhibition was 23% (inactive).

`COC(=O)c1cc(NC(=O)CN2CCN(C(C)=O)CC2)cc(C(=O)OC)c1` was tested. Which inhibition did it give?
Its inhibition is -3.76% (inactive).

For `CSc1n[nH]c(=S)n1N`, which inhibition is on record?
The inhibition was -10% (inactive).

With `COc1ccccc1NC(=O)CSc1nc2sc(C)c(C)c2c(=O)n1Cc1ccco1` as the molecule, how does the inhibition read?
Its inhibition is -6.57% (inactive).

`COc1cccc(NC(=O)c2ccc3c(SCC(=O)O)c4c(nc3c2)CCCC4)c1` was tested. Which inhibition did it give?
The inhibition was -11.6% (inactive).

`NC(=O)c1c(NC(=O)CSc2nnc(-c3ccco3)n2N)sc2c1CCCC2` was tested. Which inhibition did it give?
The inhibition was -2.7% (inactive).

Which inhibition does the source give for `Nc1nc(SCC(=O)N2CCN(S(=O)(=O)c3ccc(Cl)cc3)CC2)n[nH]1` here?
Its inhibition is -16.8% (inactive).

How did the inhibition turn out when `NC(N)=N/N=C/c1ccc(Cl)c([N+](=O)[O-])c1` was run?
Its inhibition is 22.1% (inactive).

With `S=C(Nc1ccc2c(c1)OCO2)N1CCCC1` as the molecule, how does the inhibition read?
Its inhibition is -2.2% (inactive).

With `COc1ccc(-n2nc(C(=O)Nc3cc(OC)c(OC)c(OC)c3)c3ccccc3c2=O)c(OC)c1` as the molecule, how does the inhibition read?
Its inhibition is 2.29% (inactive).

How did the inhibition turn out when `Cc1nc(SCC(=O)Nc2cc(C)on2)c2c(C)c(C)sc2n1` was run?
The inhibition was 85.3% (active).

Which inhibition does the source give for `Brc1cccc(-c2nnc3n2CCC3)c1` here?
The inhibition was -2.99% (inactive).

With `N/C(=N\OC(=O)Cc1ccc([N+](=O)[O-])cc1)c1ccccn1` as the molecule, how does the inhibition read?
Its inhibition is -17.6% (inactive).

`O=c1c(-c2ccccc2)coc2c(CN3CCOCC3)c(O)ccc12` was tested. Which inhibition did it give?
Its inhibition is 81.7% (active).

Which inhibition does the source give for `Cc1ccc(OCC(=O)Nc2ccccc2Sc2ccc(Cl)cc2)c([N+](=O)[O-])n1` here?
The inhibition was 71.7% [fluorescence artefact?] (active).

Which inhibition does the source give for `CN1CCN(C(CNS(=O)(=O)c2cccs2)c2cccnc2)CC1` (stereo not given) here?
Its inhibition is -2.11% (inactive).

`CCN(c1ccccc1)S(=O)(=O)c1ccc2[nH]c(=O)[nH]c2c1` was tested. Which inhibition did it give?
Its inhibition is -1.8% (inactive).

How did the inhibition turn out when `CCCCCC(=O)Nc1ccc(C(=O)N/N=C/c2ccc([N+](=O)[O-])cc2)cc1` was run?
Its inhibition is -13.5% (inactive).

`O=C(N/N=C/c1ccco1)c1csc2c1CCCC2` was tested. Which inhibition did it give?
The inhibition was -2.18% (inactive).

With `COc1ccc(CC(=O)NCC(=O)N/N=C/c2cc(Br)ccc2OC)cc1` as the molecule, how does the inhibition read?
The inhibition was -0.33% (inactive).

How did the inhibition turn out when `COc1ccccc1N1CCN(Cc2ccc(OC)c3ccccc23)CC1` was run?
The inhibition was 37.2% (inactive).

Which inhibition does the source give for `C=CCn1c(N)c(S(=O)(=O)c2cccs2)c2nc3ccccc3nc21` here?
Its inhibition is -4.17% (inactive).

`CCCc1nc(-c2cc3cc(C)ccc3[nH]c2=O)no1` was tested. Which inhibition did it give?
Its inhibition is -0.29% (inactive).

How did the inhibition turn out when `Cc1ccc(OCC(=O)Nc2ccc(-c3nc4ncccc4o3)cc2)cc1` was run?
Its inhibition is 78.8% (active).

With `CS(=O)(=O)N(Cc1ccccc1)c1ccc(C(=O)NN=C2CCCCCC2)cc1` as the molecule, how does the inhibition read?
The inhibition was -15.2% (inactive).

With `O=C(CN1CCN(C2CCCCC2)CC1)Nc1ccccc1N1CCCCC1` as the molecule, how does the inhibition read?
Its inhibition is 72.6% (active).

Which inhibition does the source give for `O=C1CC(=O)Nc2cc(S(=O)(=O)N3CCN(c4cccc(C(F)(F)F)c4)CC3)ccc2N1` here?
Its inhibition is 9.3% (inactive).

How did the inhibition turn out when `Cc1ccnc(NS(=O)(=O)c2ccc(NC(=O)c3ccc(S(=O)(=O)N(C)C)cc3)cc2)n1` was run?
The inhibition was -9.02% (inactive).

With `O=C(NCC(c1cccs1)N1CCOCC1)c1cc(-c2ccccn2)nc2ccccc12` (stereo not given) as the molecule, how does the inhibition read?
The inhibition was 1.32% (inactive).

With `O=C(N/N=C/c1ccc(OCc2ccccc2)cc1)c1ccc(O)cc1` as the molecule, how does the inhibition read?
The inhibition was -9.63% (inactive).

With `CNc1ccc(NC(C)=O)cc1[N+](=O)[O-]` as the molecule, how does the inhibition read?
Its inhibition is 5.82% (inactive).

`CN(C)CCN=c1cc(-c2ccccc2)oc2ccc(Cl)cc12` was tested. Which inhibition did it give?
The inhibition was -12% (inactive).

With `O=c1c(-c2ccccc2)coc2cc(O)ccc12` as the molecule, how does the inhibition read?
Its inhibition is 4.45% (inactive).

For `COc1ccc(CCn2nnnc2C(c2ccccc2)N2CCN(C)CC2)cc1OC` (stereo not given), which inhibition is on record?
Its inhibition is 82.9% (active).

For `CNC(=S)NNC(=O)c1ccc(N(C)C)cc1`, which inhibition is on record?
The inhibition was -0.72% (inactive).

Which inhibition does the source give for `COc1ccc(-c2csc(Cc3nc(O)cs3)n2)cc1` here?
Its inhibition is -15.6% (inactive).

`Cc1cc2nc3c(=O)n(Cc4ccccc4)c(=O)[nH]c3nc2cc1N` was tested. Which inhibition did it give?
Its inhibition is -0.29% (inactive).

For `CCC(Oc1ccccc1)C(=O)NCc1cccnc1` (stereo not given), which inhibition is on record?
The inhibition was -2.17% (inactive).

`COc1cccc(CN(C)CC(=O)Nc2sc3c(c2C#N)CCC3)c1` was tested. Which inhibition did it give?
The inhibition was -5.48% (inactive).

For `Nc1ccc2nc3c(=O)[nH]c(=S)[nH]c3nc2c1`, which inhibition is on record?
The inhibition was 83.5% (active).

How did the inhibition turn out when `Cc1ccc(C)c(SCc2nc3sc(C(=O)O)c(C)c3c(=O)[nH]2)c1` was run?
The inhibition was 0.11% (inactive).

How did the inhibition turn out when `CCOC(=O)CN(C(=O)COc1nc(C)cc(C)c1C#N)c1ccc(Cl)cc1` was run?
The inhibition was -3.15% (inactive).

Which inhibition does the source give for `O=C1COc2ccc(C(=O)COC(=O)C3CC(O)CN3S(=O)(=O)c3ccc(Cl)cc3)cc2N1` (stereo not given) here?
The inhibition was 0.1% (inactive).

With `CCC1CO/C(=C(\C(=C(Cl)Cl)N2CCOCC2)[N+](=O)[O-])N1` (stereo not given) as the molecule, how does the inhibition read?
Its inhibition is 93.7% (active).

How did the inhibition turn out when `O=C(COc1ccccc1)NCCc1nc2ccccc2[nH]1` was run?
Its inhibition is -2.28% (inactive).

For `FC(F)(F)c1nc(-c2ccccc2)ncc1-c1nnnn1-c1ccccc1`, which inhibition is on record?
Its inhibition is 13.7% (inactive).

How did the inhibition turn out when `O=C1CCCC(O)=C1N=Nc1ccc2ncsc2c1` was run?
The inhibition was 3.62% (inactive).

`CCOC(=O)C1CCCCN1Cc1ccc(OC)c(OC)c1OC` (stereo not given) was tested. Which inhibition did it give?
The inhibition was 79.9% (active).

Which inhibition does the source give for `OC(c1ccccc1)C(CN1CCOCC1)c1ccccc1` (stereo not given) here?
The inhibition was 6.57% (inactive).

With `COc1ccc(-n2nnc3c(=O)n(CC(=O)OCc4ccccc4)cnc32)cc1` as the molecule, how does the inhibition read?
The inhibition was 7.97% (inactive).
